From PubChem BioAssay AID1159580 (chemical genetic matrix, 2015)
Hit rate of the full screen: of about 5,500 compounds, about 2,000 (36%) were called active. About 18% were inconclusive and are not listed. Some of the results follow. Unmarked numbers belong to inactive results. Cut-off read from the data, not from the text of the source: active = normalized growth mostly below about 0.91 (no sharp cut-off); inconclusive = no clear call, values can overlap the other calls; inactive = mostly above about 0.92.

Assay: chemical genetic growth profiling, strain panel (AID 1159580);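 note: tested at 20 µM; growth read once vehicle control cultures reached saturation at 30 °C; 1 = growth at the plate median or of vehicle wells; lower values mean less growth of the strain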
Settings: S. cerevisiae deletion strains, growth OD
[1] = locus YAR019C, strain CDC15, stronger effect = lower value
[2] = locus YBL105C, strain PKC1, stronger effect = lower value
[3] = locus YBR135W, strain CKS1, stronger effect = lower value
[4] = locus YBR136W, strain MEC1, stronger effect = lower value
[5] = locus YBR160W, strain CDC28, stronger effect = lower value
[6] = locus YDL017W, strain CDC7, stronger effect = lower value
[7] = locus YDL028C, strain MPS1, stronger effect = lower value
[8] = locus YDL101C, strain DUN1, stronger effect = lower value
[9] = locus YDL108W, strain KIN28, stronger effect = lower value
[10] = locus YDL132W, strain cdc53, stronger effect = lower value
[11] = locus YDL214C, strain PRR2, stronger effect = lower value
[12] = locus YDR052C, strain DBF4, stronger effect = lower value
[13] = locus YDR054C, strain cdc34, stronger effect = lower value
[14] = locus YDR226W, strain ADK1, stronger effect = lower value
[15] = locus YDR477W, strain SNF1, stronger effect = lower value
[16] = locus YER123W, strain YCK3, stronger effect = lower value
[17] = locus YER133W, strain GLC7, stronger effect = lower value
[18] = locus YFL009W, strain cdc4, stronger effect = lower value
[19] = locus YFL029C, strain CAK1, stronger effect = lower value
[20] = locus YFR003C, strain YPI1, stronger effect = lower value
[21] = locus YFR019W, strain FAB1, stronger effect = lower value
[22] = locus YFR028C, strain CDC14, stronger effect = lower value
[23] = locus YGR040W, strain KSS1, stronger effect = lower value
[24] = locus YGR052W, strain FMP48, stronger effect = lower value
[25] = locus YGR092W, strain DBF2, stronger effect = lower value
[26] = locus YHR030C, strain SLT2, stronger effect = lower value
[27] = locus YHR079C, strain IRE1, stronger effect = lower value
[28] = locus YHR082C, strain KSP1, stronger effect = lower value
[29] = locus YHR205W, strain SCH9, stronger effect = lower value
[30] = locus YIL147C, strain SLN1, stronger effect = lower value
[31] = locus YJL095W, strain BCK1, stronger effect = lower value
[32] = locus YJL128C, strain PBS2, stronger effect = lower value
[33] = locus YJL157C, strain FAR1, stronger effect = lower value
[34] = locus YJR016C, strain ILV3, stronger effect = lower value
[35] = locus YJR066W, strain TOR1 (second series), stronger effect = lower value
[36] = locus YJR066W, strain TOR1, stronger effect = lower value
[37] = locus YKL048C, strain ELM1, stronger effect = lower value
[38] = locus YKL067W, strain YNK1, stronger effect = lower value
[39] = locus YKL101W, strain HSL1, stronger effect = lower value
[40] = locus YKL193C, strain SDS22, stronger effect = lower value
[41] = locus YKL203C, strain TOR2, stronger effect = lower value
[42] = locus YLR113W, strain HOG1, stronger effect = lower value
[43] = locus YLR133W, strain CKI1, stronger effect = lower value
[44] = locus YLR403W, strain SFP1, stronger effect = lower value
[45] = locus YML070W, strain DAK1, stronger effect = lower value
[46] = locus YMR001C, strain CDC5, stronger effect = lower value
[47] = locus YMR205C, strain PFK2 (second series), stronger effect = lower value
[48] = locus YMR277W, strain FCP1, stronger effect = lower value
[49] = locus YNL006W, strain LST8, stronger effect = lower value
[50] = locus YNL020C, strain ARK1, stronger effect = lower value
[51] = locus YNL161W, strain CBK1, stronger effect = lower value
[52] = locus YNL183C, strain NPR1, stronger effect = lower value
[53] = locus YNL207W, strain RIO2, stronger effect = lower value
[54] = locus YNL222W, strain SSU72, stronger effect = lower value
[55] = locus YNL307C, strain MCK1 (second series), stronger effect = lower value
[56] = locus YOL078W, strain AVO1, stronger effect = lower value
[57] = locus YOL136C, strain PFK27, stronger effect = lower value
[58] = locus YOR061W, strain CKA2, stronger effect = lower value
[59] = locus YOR119C, strain RIO1, stronger effect = lower value
[60] = locus YOR231W, strain MKK1, stronger effect = lower value
[61] = locus YOR329C, strain SCD5, stronger effect = lower value
[62] = locus YPL031C, strain PHO85, stronger effect = lower value
[63] = locus YPL153C, strain RAD53, stronger effect = lower value
[64] = locus YPL204W, strain HRR25, stronger effect = lower value
[65] = locus YPL209C, strain IPL1, stronger effect = lower value
[66] = locus YPL256C, strain CLN2, stronger effect = lower value
[67] = locus YPR025C, strain CCL1, stronger effect = lower value
[68] = locus YPR106W, strain ISR1, stronger effect = lower value
[69] = locus YPR111W, strain DBF20, stronger effect = lower value
[70] = strain NNK1, stronger effect = lower value
[71] = strain TSCII, stronger effect = lower value

For `CC(C)(C)c1cc2nc(C(F)(F)F)cc(NNC(=O)c3ccc(Cl)cc3)n2n1`, the normalized growth [1] was 0.978, the normalized growth [2] was 0.994 and the normalized growth [3] was 0.977. For the same molecule, the normalized growth [4] was 0.989, the normalized growth [5] was 0.978 and the normalized growth [6] was 0.996. For the same molecule, the normalized growth [7] was 0.984, the normalized growth [8] was 0.991 and the normalized growth [9] was 0.981. For the same molecule, the normalized growth [10] was 0.974, the normalized growth [11] was 1.01 and the normalized growth [12] was 0.989. It also gave a normalized growth [13] of 0.978, a normalized growth [14] of 0.982 and a normalized growth [15] of 1.03. The normalized growth [16] was 0.999, the normalized growth [17] was 1.03 and the normalized growth [18] was 0.981. For the same molecule, the normalized growth [19] was 0.981, the normalized growth [20] was 0.992 and the normalized growth [21] was 0.966. The normalized growth [22] was 0.979, the normalized growth [23] was 1.01 and the normalized growth [24] was 1.12. For the same molecule, the normalized growth [25] was 0.952, the normalized growth [26] was 1.04 and the normalized growth [27] was 0.989. For the same molecule, the normalized growth [28] was 1.06, the normalized growth [29] was 0.99 and the normalized growth [30] was 0.983. For the same molecule, the normalized growth [31] was 0.991, the normalized growth [32] was 0.961 and the normalized growth [33] was 1.02. The normalized growth [34] was 0.977, the normalized growth [35] was 0.991 and the normalized growth [36] was 1.05. It also gave a normalized growth [37] of 0.986, a normalized growth [38] of 1 and a normalized growth [39] of 1.01. It also gave a normalized growth [40] of 0.977, a normalized growth [41] of 1.07 and a normalized growth [42] of 0.983. It also gave a normalized growth [43] of 0.995, a normalized growth [44] of 0.991 and a normalized growth [45] of 1. It also gave a normalized growth [46] of 0.994, a normalized growth [47] of 1 and a normalized growth [48] of 0.973. It also gave a normalized growth [49] of 0.988, a normalized growth [50] of 1.01 and a normalized growth [51] of 0.991. It also gave a normalized growth [52] of 0.988, a normalized growth [53] of 0.981 and a normalized growth [54] of 0.975. The normalized growth [55] was 1, the normalized growth [56] was 0.98 and the normalized growth [57] was 1.01. For the same molecule, the normalized growth [58] was 0.995, the normalized growth [59] was 1.11 and the normalized growth [60] was 0.988. It also gave a normalized growth [61] of 0.997, a normalized growth [62] of 1.03 and a normalized growth [63] of 1.03. The normalized growth [64] was 1.05, the normalized growth [65] was 0.988 and the normalized growth [66] was 0.994. It also gave a normalized growth [67] of 0.988, a normalized growth [68] of 0.988 and a normalized growth [69] of 0.976. The normalized growth [70] was 0.983 and the normalized growth [71] was 0.984.

`C/C(=N/Nc1nc(C(C)(C)C)cs1)c1ccc(Cl)c(Cl)c1` gave a normalized growth [1] of 0.986, a normalized growth [2] of 0.983 and a normalized growth [3] of 0.994. The normalized growth [4] was 0.99, the normalized growth [5] was 0.987 and the normalized growth [6] was 0.981. The normalized growth [7] was 0.996, the normalized growth [8] was 0.981 and the normalized growth [9] was 0.994. It also gave a normalized growth [10] of 0.99, a normalized growth [11] of 0.919 and a normalized growth [12] of 0.977. For the same molecule, the normalized growth [13] was 0.978, the normalized growth [14] was 0.973 and the normalized growth [15] was 0.944. For the same molecule, the normalized growth [16] was 0.844, the normalized growth [17] was 0.943 and the normalized growth [18] was 0.987. It also gave a normalized growth [19] of 0.981, a normalized growth [20] of 0.985 and a normalized growth [21] of 0.91. For the same molecule, the normalized growth [22] was 0.994, the normalized growth [23] was 0.945 and the normalized growth [24] was 0.932. The normalized growth [25] was 0.923, the normalized growth [26] was 0.753 (active) and the normalized growth [27] was 0.759. The normalized growth [28] was 0.965, the normalized growth [29] was 0.953 and the normalized growth [30] was 0.993. The normalized growth [31] was 0.839, the normalized growth [32] was 0.954 and the normalized growth [33] was 0.889. The normalized growth [34] was 0.993, the normalized growth [35] was 0.835 and the normalized growth [36] was 0.891. The normalized growth [37] was 0.97, the normalized growth [38] was 0.949 and the normalized growth [39] was 0.98. The normalized growth [40] was 0.991, the normalized growth [41] was 0.969 and the normalized growth [42] was 0.803 (active). The normalized growth [43] was 0.933, the normalized growth [44] was 0.908 and the normalized growth [45] was 0.916. It also gave a normalized growth [46] of 0.983, a normalized growth [47] of 0.97 and a normalized growth [48] of 0.986. The normalized growth [49] was 0.986, the normalized growth [50] was 0.917 and the normalized growth [51] was 0.99. The normalized growth [52] was 0.92, the normalized growth [53] was 0.976 and the normalized growth [54] was 0.987. It also gave a normalized growth [55] of 0.899, a normalized growth [56] of 0.989 and a normalized growth [57] of 0.871. It also gave a normalized growth [58] of 0.943, a normalized growth [59] of 1 and a normalized growth [60] of 0.792. The normalized growth [61] was 0.981, the normalized growth [62] was 0.903 and the normalized growth [63] was 0.932. The normalized growth [64] was 0.899, the normalized growth [65] was 0.987 and the normalized growth [66] was 0.757 (active). It also gave a normalized growth [67] of 0.992, a normalized growth [68] of 0.983 and a normalized growth [69] of 0.974. The normalized growth [70] was 0.974 and the normalized growth [71] was 0.989.

`CC(C)(C)OC(=O)NC1CCN(C(=O)c2ccc(Cl)cc2Cl)CC1` showed a normalized growth (locus YAL013W, strain DEP1, stronger effect = lower value) of 1, a normalized growth (locus YBR229C, strain ROT2, stronger effect = lower value) of 0.993 and a normalized growth (locus YCL061C, strain MRC1, stronger effect = lower value) of 1.01. For the same molecule, the normalized growth [8] was 0.995, the normalized growth (locus YDL134C, strain PPH21, stronger effect = lower value) was 0.999 and the normalized growth (locus YDR150W, strain NUM1, stronger effect = lower value) was 0.95. It also gave a normalized growth (locus YEL061C, strain CIN8, stronger effect = lower value) of 1, a normalized growth (locus YGR078C, strain PAC10, stronger effect = lower value) of 1 and a normalized growth (locus YGR229C, strain SMI1, stronger effect = lower value) of 1.01. It also gave a normalized growth [26] of 1.11, a normalized growth (locus YHR087W, strain rtc3, stronger effect = lower value) of 0.996 and a normalized growth (locus YJL187C, strain SWE1, stronger effect = lower value) of 1.01. The normalized growth (locus YJR043C, strain POL32, stronger effect = lower value) was 0.997, the normalized growth (locus YJR075W, strain HOC1, stronger effect = lower value) was 0.999 and the normalized growth (locus YKL190W, strain CNB1, stronger effect = lower value) was 1.01. The normalized growth (locus YLR039C, strain RIC1, stronger effect = lower value) was 1.02, the normalized growth (locus YLR058C, strain SHM2 (second series), stronger effect = lower value) was 1 and the normalized growth (locus YLR085C, strain ARP6, stronger effect = lower value) was 1.03. For the same molecule, the normalized growth (locus YLR262C, strain YPT6, stronger effect = lower value) was 1.09, the normalized growth (locus YML094W, strain GIM5, stronger effect = lower value) was 1.04 and the normalized growth (locus YMR219W, strain ESC1, stronger effect = lower value) was 0.996. It also gave a normalized growth (locus YMR263W, strain SAP30, stronger effect = lower value) of 0.989, a normalized growth (locus YMR307W, strain GAS1, stronger effect = lower value) of 0.824 and a normalized growth (locus YNL128W, strain TEP1, stronger effect = lower value) of 1.01. The normalized growth (locus YNL153C, strain GIM3, stronger effect = lower value) was 1, the normalized growth (locus YNL298W, strain CLA4 (second series), stronger effect = lower value) was 1.01 and the normalized growth (locus YNL322C, strain KRE1, stronger effect = lower value) was 0.995. For the same molecule, the normalized growth (locus YNR030W, strain Alg12, stronger effect = lower value) was 1.02, the normalized growth (locus YPL055C, strain LGE1, stronger effect = lower value) was 1.08 and the normalized growth (locus YPL241C, strain CIN2, stronger effect = lower value) was 1.01. The normalized growth (locus YPR135W, strain CTF4, stronger effect = lower value) was 1.
